GLP1R cytotox – qHTS of GLP-1 Receptor Inverse Agonists: Cytotox Screen; Potency, µM (series often up to 38.3 µM), inactives show at the highest dose activity change, negative = inhibition, hits mostly inhibitors; AID 624418, 2012; HEK293 cAMP-luciferase reporter cells, luminescence, 24 h; 0.13% of 410,000 active;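 note: loss of luciferase light is scored as toxicity; potency is the fitted concentration of half-maximal effect; % is set by controls: 0 for no effect and ±100 for the full control effect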
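Step one: seed cells (200 cells/uL, DMEM with 10% Nu serum, 1% pen-strep). Step two: 12-hour incubation at 37 deg C. Step three: pin 23 nL compound, incubate 24 hr. Step four: add luciferase reagent, read luminescence 12 min later.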
LDHA inh – qHTS assay for inhibitors of human lactate dehydrogenase. 0.15% of 480,000 active. purified LDHA, NADH/diaphorase-resazurin fluorescence; hits give low values. activity change, % (values are at about 110 or 230 µM). AID 1347041, 2019. L-lactate dehydrogenase A chain (Homo sapiens), P00338; in the data active = activity change below about -30%; inconclusive = mostly about -25% to -30%;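 note: plate controls were DMSO wells for no effect and wells without enzyme for full effect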
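Human LDH5 (2 nM) was incubated with 0.06 mM NADH and 0.2 mM pyruvate for 5 min at room temperature in Tris pH 7.4. Remaining NADH was coupled through diaphorase/resazurin, and resorufin fluorescence was read at 0 and 20 min.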
p53 reactivation – qHTS assay for re-activators of p53 using a Luc reporter; 0.063% of 320,000 active; H1299 p53-A138V BP100-luciferase reporter, luminescence, 24 h; Potency, µM (top dose mostly 92.2 µM), for the others: top-dose activity change, positive = activation, hits mostly activators; AID 504706, 2011; note: potency is the fitted concentration of half-maximal effect; % of control where 0% means no effect; nearly all actives have a fitted effect of over 45% in size
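p53-null H1299 cells stably carrying temperature-sensitive p53-A138V and a BP100-luciferase reporter were pinned with compounds (4-point, 1:5 series) and held 24 hrs at 37 deg C. Luminescence was read 10 min after detection reagent.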
GLP-1R agonist – qHTS of GLP-1 Receptor Agonists. Glucagon-like peptide 1 receptor (Homo sapiens), P43220. Potency, µM (top dose mostly 45.6 µM), without a hit: top-dose activation, hits mostly activators. 0.007% of 380,000 active. HEK293 GLP-1R CRE-luciferase, luminescence, 4-6 h; cells express a hypersensitive GLP-1R form; note: potency is the fitted concentration of half-maximal effect; % of control where 0% means no effect
Target sequence (P43220 whole entry, looked up): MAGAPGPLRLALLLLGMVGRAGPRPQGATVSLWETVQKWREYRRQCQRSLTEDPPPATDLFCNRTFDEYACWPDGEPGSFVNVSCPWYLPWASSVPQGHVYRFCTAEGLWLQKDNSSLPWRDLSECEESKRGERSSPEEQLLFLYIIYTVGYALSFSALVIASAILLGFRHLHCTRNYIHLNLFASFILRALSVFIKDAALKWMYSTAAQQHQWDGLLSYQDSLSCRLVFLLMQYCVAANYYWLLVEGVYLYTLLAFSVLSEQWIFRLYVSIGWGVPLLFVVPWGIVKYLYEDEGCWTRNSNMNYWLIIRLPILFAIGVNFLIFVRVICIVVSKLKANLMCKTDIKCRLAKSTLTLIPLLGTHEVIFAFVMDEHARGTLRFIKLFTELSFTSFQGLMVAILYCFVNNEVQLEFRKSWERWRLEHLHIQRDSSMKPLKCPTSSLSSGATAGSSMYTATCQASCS
ClpP mod – qHTS Assay for Activators of ClpP. purified B. subtilis ClpP, FRET peptide cleavage, 20 min. Potency, µM (top dose mostly 57.5 µM), without a hit: at the highest dose activity change, negative = active. 1.9% of 340,000 active. AID 651965, 2013; active = well fitted falling curve with a large enough effect; inconclusive = small, poorly fitted or top-dose-only effect; inactive = no such curve, though single readings can be large or run the other way; note: potency is the fitted concentration of half-maximal effect; the source files actives as falling curves though it sought activators and does not explain the sign; nearly all actives have a fitted effect of over 65% in size
Target sequence (P80244 whole entry, looked up): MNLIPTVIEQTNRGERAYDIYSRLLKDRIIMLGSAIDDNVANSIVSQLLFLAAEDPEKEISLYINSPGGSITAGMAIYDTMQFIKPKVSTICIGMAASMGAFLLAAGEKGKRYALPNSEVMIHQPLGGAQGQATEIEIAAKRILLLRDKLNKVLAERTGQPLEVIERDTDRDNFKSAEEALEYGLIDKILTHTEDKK
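ClpP 10 microg/mL final, pH 8 Tris/KCl buffer with BSA, glycerol, Tween-20; compound pinned in; FRET-FV substrate; RT 20 min; Ex320/Em430; ΔFRET vs ADEP 5.8 microM, DMSO, no enzyme.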
GLP-1R inv ag – qHTS of GLP-1 Receptor Inverse Agonists (Inhibition Mode) | Glucagon-like peptide 1 receptor (Homo sapiens), P43220 | HEK293 GLP-1R CRE-luciferase, luminescence, 24 h; GLP-1R form is constitutively active | Potency, µM (titrated, usually from 38.3 µM), for inactives: at the top dose activity change, negative = inhibition, hits mostly inhibitors | 1.6% of 410,000 active; note: potency is the fitted concentration of half-maximal effect; % is set by controls: 0 for no effect and ±100 for the full control effect; nearly all actives have a fitted effect of over 55% in size
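Inverse agonism was detected as reduced cAMP-driven luciferase luminescence after 24 h compound treatment. The cells were HEK293 clones expressing constitutively active human GLP-1R with the reporter. Reporter-only and GPR119 cell lines served as counterscreen controls.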
* hit, by the source's call; ? = inconclusive; / = no result given; ! = repeats disagree; [ ] = dose if it differs, or a comment. Most compounds without a hit are left out; they make up all but 2.9% or so of the library. Unless noted, calls come from the whole dose curve; as a rule, active = well fitted curve in the direction sought with a large enough effect; inconclusive = small, poorly fitted or top-dose-only effect, or another doubt; inactive = no such curve, though single readings can be large; an effect the other way counts as inactive or inconclusive.

SMILES	GLP1R cytotox	LDHA inh	p53 reactivation	GLP-1R agonist	ClpP mod	GLP-1R inv ag
CN(C)CCCN(C(=O)c1ccc2c(c1)CCCC2)c1nc2cc3c(cc2s1)OCO3	?	1	-3%	9%	-3%	2µM*
OC(CNCc1ccc(-c2ccccc2)cc1)c1ccccc1 (centres undefined)	?	-4	-4%	?	/	10µM*
CCC1=NN2C(=N)/C(=C/c3cc(C)n(Cc4ccccc4)c3C)C(=O)N=C2S1	9%	-6	1%	0%	25µM*	-4%
COc1ccc(C)cc1NC(=O)c1ccccc1NS(=O)(=O)c1ccc(Cl)s1	-23%	1	-5%	-3%	2%	4µM*
CCN1CCN(Cc2ccc(NC(=O)c3cc(NC(=O)c4cc(C)on4)cc(OC)c3)cc2C(F)(F)F)CC1	?	0	/	15%	0%	?
COc1cc(/C=C2\SC(=Nc3ccc(Cl)c(C(=O)O)c3)NC2=O)c(Br)c(Br)c1O	73%	-33*	16%	1%	/	-16%
COc1ccccc1CCn1cnc2c3cc(C)ccc3n(C)c2c1=O	-1%	-1	-2%	3%	35µM*	?
COc1ccccc1NC(=S)NC12CN3CN(CN(C3)C1)C2	8%	7	2%	-1%	/	7%
CN(Cc1ccccc1)C(=O)CSc1nnc(-c2cccc(Cl)c2)o1	5%	2	/	/	1%	10µM*
CN1C(=S)N(c2cccnc2)C(=O)/C1=C\c1ccc(N(C)C)cc1	10µM*	6	2%	20%	/	?
COc1cc(C(=O)NCCc2ccc(F)cc2)c([N+](=O)[O-])cc1OC	-6%	1	2%	0%	2%	0%
c1ccc(-c2nc3c(ccc4ccccc43)[nH]2)nc1	?	3	?	0%	28µM*	?
CCOc1c(Br)cc(CNC2CCCCCCC2)cc1OC	2%	-7	1%	-1%	-1%	3.2µM*
Cc1ccc(S(=O)(=O)NCC(=O)OCC(=O)Nc2cccc(S(=O)(=O)NC3=NCCCCC3)c2)cc1	-1%[0.307 µM]	-3	-1%	-3%	25µM*	-1%[0.307 µM]
COc1ccc(CC(=O)NC2CCSc3ccccc32)c(OC)c1 (centres undefined)	2%	-2	-4%	14%	/	?
CCCc1nc(N2CCOCC2)c(C#N)c2c1CCCC2	-4%	5	3%	8%	32µM*	?
O=C(Nc1ccc(Nc2ccccc2)cc1)c1c(Cl)cccc1Cl	-23%	0	/	9%	/	?
CCOC(=O)c1nc2cc3n(c(C)c-2c1C)C(C)C(C)=C3C (centres undefined)	-5%	8	-8%	-10%	58%	-10%
CC1Cn2c(nc3sc4c(c3c2=O)CCC4)N1CCO (centres undefined)	-7%	1	-5%	1%	18µM*	19%
CC(=O)NCCn1c(SCC(=O)NC2CCCCC2)nc2ccccc2c1=O	-2%	-4	-3%	-1%	32µM*	20%
CCN(CC)CCCNC(=O)Cn1c(-c2cccs2)cc2cc(Cl)ccc21	-10%	1	/	/	28µM*	?
CC(C)n1c(Nc2ccccc2)nc2ccccc21	-9%	-3	-2%	3%	-3%	11µM*
O=C(O)CCn1c2c(c3ccccc31)CCCC2	2%	0	-7%	-6%	25µM*	?
O=C(COc1ccc(S(=O)(=O)N2CCCCC2)cc1)N1CCCCCC1	-5%	-3	-8%	12%	32µM*	-13%
Cc1cccc2sc(N(CCCN(C)C)C(=O)CN3C(=O)c4ccccc4C3=O)nc12	?	-6	7%	11%	4%	16%
SMILES	GLP1R cytotox	LDHA inh	p53 reactivation	GLP-1R agonist	ClpP mod	GLP-1R inv ag
O=C(CCc1ccsc1)NCC1CCCO1 (centres undefined)	/	10	/	/	/	/
CCOC(=O)c1sc2nc(CC(=O)OC)nc(NCc3ccc(Cl)cc3)c2c1C	-8%	-12	-2%	-8%	14µM*	-12%
CCN(C(=O)COC(=O)CCCN1C(=O)c2cccc3cccc(c23)C1=O)C1CCS(=O)(=O)C1 (centres undefined)	-7%	-7	-5%	18%	28µM*	18%
CC(=O)c1c(C)[nH]c(C(=O)OC(C)C(=O)c2ccc(Cl)cc2)c1C (centres undefined)	/	14	/	/	/	/
S=C1NCCc2ccccc2C1c1ccccc1Cl (centres undefined)	?	-1	5%	-6%	-1%	?
Cc1ccc2c(CC(=O)Nc3ccc(S(=O)(=O)N4CCCC(C)C4)cc3)coc2c1 (centres undefined)	-19%	3	/	/	-2%	10µM*
Cc1ccc(Nc2nc(Cl)nc(NC(C)(C)C)n2)cc1	4%	1	/	24%	1%	?
Cc1onc(C(=O)N2CCN(Cc3ccccc3)CC2)c1[N+](=O)[O-]	-8%	0	11%	-1%	1%	-18%
Cc1cccc(C(=O)Oc2csc(=S)n2C(=O)c2cccc(C)c2)c1	1%	-33*	9%	-7%	0%	8%
CC(=O)N(C(C)=O)c1cccc2c(N(C(C)=O)C(C)=O)cccc12	1%	1	0%	0%	0%	1%
Cc1cccc(CSc2nnc(N)n2-c2ccccc2)c1	-1%	-12	-4%	5%	0%	8%
CCOC(=O)Cc1cc(-c2ccc(F)cc2)nc2ccc3ccccc3c12	1%	-3	1%	0%	22µM*	-11%
CCCCCC(=O)N1C[C@@H](n2cc(-c3ccc(F)cc3)nn2)[C@H](O)C[C@@H]1c1ccc(C)cc1	-27%	-34*	/	5%	0%	?
COCCN1Cc2cccc(C(=O)NCCc3ccccc3)c2C1=O	-1%	-9	3%	6%	/	4%
COc1ccc(-c2cn3c(C)c(C(=O)N4CCN(c5ccccc5F)CC4)sc3n2)cc1	-10%	-8	/	-4%	-1%	?
CC(C)OC(=O)c1c(NC(=O)c2ccco2)sc2c1CCCCC2	-1%	8	6%	1%	28µM*	?
Cc1occc1-c1nnc(SCC(=O)NC2CCCC2)n1-c1ccccc1	-4%	-2	-5%	0%	3%	11µM*
